The subject of assay [1] is Plasmodium falciparum Sir2 (PF13_0152, Sir2A). Briefly: pfSir2 binders on small-molecule microarrays, primary screen, biochemical, small-molecule microarray, 635 nm fluorescence (AID 1098).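 Note: score merges spot fluorescence intensity with its signal-to-noise ratio.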 The note with it: small-molecule microarray binding, fluorescence 635 nm; higher = more signal.
Assay [2] in a line: small-molecule microarray binders of probe aDKK1, primary screen, biochemical, biotinylated probe, 635/667 nm fluorescence (AID 1099).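 Note: score merges 667nm spot fluorescence with signal to noise across triplicate slides.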 The settings on record: higher = more signal.
A short description of assay [3]: small-molecule microarray binders of probe aCHRDL2, primary screen, biochemical, biotinylated probe, 635/667 nm fluorescence (AID 1100). The note with it: higher = more signal.
Assay [4] can be described thus: splicing luciferase reporter signal modulators, primary screen, spliceosome inhibition project, cell-based, HEK293, splice +/- reporter (AID 1101).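 Note: HEK293 cells carrying a splicing-competent luciferase reporter gene; test concentration not given here.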 The note with it: luminescence, 24 h, higher = more signal, called active from +8 up or from −8 down. For orientation: Reporter assays use an easily measured gene product as a stand-in for the process of interest.
Assay [5] concerns the target Fibroblast growth factor 10 (Homo sapiens) (UniProt O15520). Put plainly: FGF10 binders on small-molecule microarrays, primary screen, biochemical, small-molecule microarray, 635 nm fluorescence (AID 1102). The settings on record: FGF10 binding, fluorescence 635 nm, higher = more signal.
In assay [6] the test system is glycogen synthase kinase-3 (GSK3A per assay name; protocol says GSK3B). Put plainly: GSK3 binders on small-molecule microarrays, primary screen, biochemical, small-molecule microarray, 635 nm fluorescence, GSK3A (AID 1103). Note: the record names both GSK3A and GSK3B. The settings on record: small-molecule microarray binding, fluorescence 635 nm; higher = more signal.
Assay [7] addresses Epidermal growth factor receptor (Homo sapiens) (UniProt P00533). Put plainly: EGFR binders on small-molecule microarrays, primary screen, biochemical, small-molecule microarray, 635 nm fluorescence (AID 1104).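 Note: score merges 667 nm emission intensity with spot signal to noise over triplicate slides.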 The settings on record: EGFR binding, higher = more signal.
Assay [8] addresses Follistatin-related protein 3 (Homo sapiens) (UniProt O95633). Put plainly: FSTL3 binders on small-molecule microarrays, primary screen, biochemical, small-molecule microarray, 635 nm fluorescence (AID 1105).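 Note: score merges emission near 667 nm and signal to noise per printed spot across three slides.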 The settings on record: FSTL3 binding, higher = more signal.
Assay [9] addresses Dickkopf-related protein 1 (Homo sapiens) (UniProt O94907). Put plainly: DKK1 binders on small-molecule microarrays, primary screen, biochemical, small-molecule microarray, 635 nm fluorescence scan (AID 1106).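 Note: score merges emission near 667 nm with signal to noise over three replicate slides.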 The note with it: DKK1 binding, higher = more signal.
Assay [10] concerns Inhibin beta A chain (activin A). Briefly: INHBA (activin A) binders on microarrays, primary screen, biochemical, small-molecule microarray, 635 nm fluorescence scan (AID 1107).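 Note: mouse activin A protein probed at 4.33 µg/mL on printed slides; score merges bound-protein fluorescence near 667 nm with spot signal-to-noise.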 The note with it: small-molecule microarray binding, higher = more signal.
Assay [11] has as its system Human papillomavirus type 1a protein E7 (residues 44-93). Put plainly: HPV1a E7 fragment binders on microarrays, primary screen, biochemical, small-molecule microarray, residues 44-93, 635 nm fluorescence (AID 1108).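 Note: E7 fragment applied at 1 µg/mL in TBST for 1 h at 4 C; score combines spot fluorescence with its signal to noise ratio.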 The note with it: small-molecule microarray binding, fluorescence 635 nm; higher = more signal.
Assay [12] can be described thus: modulators of HCV replicon luciferase signal, primary screen, HCV replication inhibitor project, Huh7 cells, luciferase reporter (AID 1109).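 Note: huh7 hepatoma cells harbouring a luciferase neomycin HCV replicon reporter; luciferase luminescence as measure of HCV replicon replication; test concentration not given here.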 The settings on record: 48 h, higher = more signal.
Assay [13] addresses Left-right determination factor 2 (Homo sapiens) (UniProt O00292). Put plainly: LEFTY2 binders on small-molecule microarrays, primary screen, biochemical, small-molecule microarray, 635 nm fluorescence scan (AID 1110). The note with it: LEFTY2 binding, higher = more signal.
Assay [14] addresses Calmodulin-1 (Homo sapiens) (UniProt P0DP23). Briefly: CALM1 binders on microarrays, EGTA buffer, profiling panel, biochemical, small-molecule microarray, Cy5-labelled CALM1 (AID 1111).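 Note: labelled calmodulin applied in Tris saline Tween buffer holding calcium plus EGTA and DTT.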 The settings on record: Cy5-CALM1 binding fluorescence, higher = more signal.
Assay [15] has the same target. Put plainly: calcium-bound CALM1 binders on microarrays, profiling panel, artefact control for SMM control-protein annotation, biochemical, small-molecule microarray, Cy5-labelled CALM1, plus calcium (AID 1112).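 Note: score merges spot fluorescence with signal to noise from triplicate slides.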 The settings on record: Cy5-CALM1 binding fluorescence, higher = more signal.
Assay [16] can be described thus: small-molecule microarray binders of probe aWnt5a, primary screen, biochemical, biotinylated probe, 635/667 nm fluorescence (AID 1113).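 Note: score merges 667 nm fluorescence intensity with signal-to-noise per printed feature.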 The settings on record: higher = more signal.
Assay [17] can be described thus: small-molecule microarray binders of probe aShh, primary screen, biochemical, biotinylated probe, 635/667 nm fluorescence (AID 1114).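 Note: probe is biotin-labelled aShh protein from a stem cell growth factor screen; measures binding of labelled protein to compounds printed on the slide; score merges feature fluorescence at 667 nm with signal-to-noise.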 The settings on record: higher = more signal.
Assay [18] in a line: small-molecule microarray binders of probe aNog, primary screen, biochemical, biotinylated probe, 635/667 nm fluorescence (AID 1115).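 Note: probe is biotinylated aNog protein used at 0.15 µg/mL for 1 h at 4 C; z-score combines 667 nm fluorescence of each spot with its signal to noise.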 The note with it: higher = more signal.
Assay [19] addresses Torsin-1A-interacting protein 1 (Homo sapiens) (UniProt Q5JTV8). Put plainly: LAP1 binders from COS7 cell lysate, primary screen, small-molecule microarray, 635/667 nm fluorescence (AID 1116). The settings on record: COS7-hLAP1 lysate binding, 635 nm fluorescence, higher = more signal.
The target in assay [20] is Alpha-bungarotoxin (Bungarus multicinctus) (UniProt P60615). Put plainly: alpha-bungarotoxin binders on microarray, profiling panel, artefact control for SMM control protein annotation, biochemical, small-molecule microarray, Alexa647 label, 635/667 nm fluorescence (AID 1117). The settings on record: alpha-BTX-A647 binding fluorescence, higher = more signal.
Chain of Alpha-bungarotoxin (Bungarus multicinctus) (P60615 whole entry, looked up): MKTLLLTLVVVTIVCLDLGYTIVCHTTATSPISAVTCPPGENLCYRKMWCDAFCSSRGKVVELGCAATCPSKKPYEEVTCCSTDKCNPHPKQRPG

The text below walks through data of PubChem BioAssay.

The source made the active and inactive calls.

Chain of Follistatin-related protein 3 (Homo sapiens) (O95633 whole entry, looked up): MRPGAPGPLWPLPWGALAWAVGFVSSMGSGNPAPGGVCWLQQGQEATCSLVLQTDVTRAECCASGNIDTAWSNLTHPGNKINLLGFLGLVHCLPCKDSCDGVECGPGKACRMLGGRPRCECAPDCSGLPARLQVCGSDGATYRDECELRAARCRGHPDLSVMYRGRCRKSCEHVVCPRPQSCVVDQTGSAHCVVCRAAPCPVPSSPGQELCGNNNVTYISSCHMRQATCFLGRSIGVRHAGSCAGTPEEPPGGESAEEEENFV
Chain of Left-right determination factor 2 (Homo sapiens) (O00292 whole entry, looked up): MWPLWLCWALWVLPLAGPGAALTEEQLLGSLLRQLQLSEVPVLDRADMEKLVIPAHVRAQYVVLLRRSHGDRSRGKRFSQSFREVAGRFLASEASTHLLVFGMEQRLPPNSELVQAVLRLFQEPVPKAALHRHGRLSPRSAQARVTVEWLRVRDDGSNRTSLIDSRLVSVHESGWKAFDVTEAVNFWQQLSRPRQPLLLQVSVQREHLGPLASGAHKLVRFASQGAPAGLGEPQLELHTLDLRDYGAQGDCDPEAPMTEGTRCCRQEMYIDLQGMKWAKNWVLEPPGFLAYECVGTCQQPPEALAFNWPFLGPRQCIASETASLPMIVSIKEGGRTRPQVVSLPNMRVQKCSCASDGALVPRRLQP
Chain of Fibroblast growth factor 10 (Homo sapiens) (O15520 whole entry, looked up): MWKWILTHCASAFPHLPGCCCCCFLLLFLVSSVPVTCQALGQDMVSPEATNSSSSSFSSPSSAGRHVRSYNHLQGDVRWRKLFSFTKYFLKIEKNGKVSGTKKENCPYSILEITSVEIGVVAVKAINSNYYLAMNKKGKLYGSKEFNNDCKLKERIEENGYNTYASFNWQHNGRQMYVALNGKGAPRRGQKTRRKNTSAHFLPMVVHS
Chain of Torsin-1A-interacting protein 1 (Homo sapiens) (Q5JTV8 whole entry, looked up): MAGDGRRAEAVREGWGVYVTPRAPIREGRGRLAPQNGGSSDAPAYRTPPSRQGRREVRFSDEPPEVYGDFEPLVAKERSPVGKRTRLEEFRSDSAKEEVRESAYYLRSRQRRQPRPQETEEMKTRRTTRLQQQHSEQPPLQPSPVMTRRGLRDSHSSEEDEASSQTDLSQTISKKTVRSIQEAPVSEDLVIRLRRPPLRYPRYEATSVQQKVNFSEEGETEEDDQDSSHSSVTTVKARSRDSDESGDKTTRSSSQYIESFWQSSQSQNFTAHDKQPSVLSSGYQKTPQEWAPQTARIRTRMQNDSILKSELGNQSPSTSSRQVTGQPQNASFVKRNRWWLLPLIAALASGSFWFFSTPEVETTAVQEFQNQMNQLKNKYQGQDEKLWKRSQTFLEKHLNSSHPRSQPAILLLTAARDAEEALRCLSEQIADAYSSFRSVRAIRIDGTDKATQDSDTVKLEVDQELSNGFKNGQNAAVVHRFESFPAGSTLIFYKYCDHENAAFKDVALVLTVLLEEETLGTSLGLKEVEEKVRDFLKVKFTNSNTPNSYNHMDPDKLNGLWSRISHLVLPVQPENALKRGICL
Chain of Dickkopf-related protein 1 (Homo sapiens) (O94907 whole entry, looked up): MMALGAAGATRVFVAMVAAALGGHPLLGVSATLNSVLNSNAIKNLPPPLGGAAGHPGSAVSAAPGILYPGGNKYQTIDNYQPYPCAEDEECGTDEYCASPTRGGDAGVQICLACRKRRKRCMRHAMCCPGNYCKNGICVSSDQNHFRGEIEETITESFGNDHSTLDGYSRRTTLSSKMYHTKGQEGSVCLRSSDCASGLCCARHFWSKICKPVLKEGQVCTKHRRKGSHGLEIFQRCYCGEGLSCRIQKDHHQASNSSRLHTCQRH
Chain of Epidermal growth factor receptor (Homo sapiens) (P00533 whole entry, looked up): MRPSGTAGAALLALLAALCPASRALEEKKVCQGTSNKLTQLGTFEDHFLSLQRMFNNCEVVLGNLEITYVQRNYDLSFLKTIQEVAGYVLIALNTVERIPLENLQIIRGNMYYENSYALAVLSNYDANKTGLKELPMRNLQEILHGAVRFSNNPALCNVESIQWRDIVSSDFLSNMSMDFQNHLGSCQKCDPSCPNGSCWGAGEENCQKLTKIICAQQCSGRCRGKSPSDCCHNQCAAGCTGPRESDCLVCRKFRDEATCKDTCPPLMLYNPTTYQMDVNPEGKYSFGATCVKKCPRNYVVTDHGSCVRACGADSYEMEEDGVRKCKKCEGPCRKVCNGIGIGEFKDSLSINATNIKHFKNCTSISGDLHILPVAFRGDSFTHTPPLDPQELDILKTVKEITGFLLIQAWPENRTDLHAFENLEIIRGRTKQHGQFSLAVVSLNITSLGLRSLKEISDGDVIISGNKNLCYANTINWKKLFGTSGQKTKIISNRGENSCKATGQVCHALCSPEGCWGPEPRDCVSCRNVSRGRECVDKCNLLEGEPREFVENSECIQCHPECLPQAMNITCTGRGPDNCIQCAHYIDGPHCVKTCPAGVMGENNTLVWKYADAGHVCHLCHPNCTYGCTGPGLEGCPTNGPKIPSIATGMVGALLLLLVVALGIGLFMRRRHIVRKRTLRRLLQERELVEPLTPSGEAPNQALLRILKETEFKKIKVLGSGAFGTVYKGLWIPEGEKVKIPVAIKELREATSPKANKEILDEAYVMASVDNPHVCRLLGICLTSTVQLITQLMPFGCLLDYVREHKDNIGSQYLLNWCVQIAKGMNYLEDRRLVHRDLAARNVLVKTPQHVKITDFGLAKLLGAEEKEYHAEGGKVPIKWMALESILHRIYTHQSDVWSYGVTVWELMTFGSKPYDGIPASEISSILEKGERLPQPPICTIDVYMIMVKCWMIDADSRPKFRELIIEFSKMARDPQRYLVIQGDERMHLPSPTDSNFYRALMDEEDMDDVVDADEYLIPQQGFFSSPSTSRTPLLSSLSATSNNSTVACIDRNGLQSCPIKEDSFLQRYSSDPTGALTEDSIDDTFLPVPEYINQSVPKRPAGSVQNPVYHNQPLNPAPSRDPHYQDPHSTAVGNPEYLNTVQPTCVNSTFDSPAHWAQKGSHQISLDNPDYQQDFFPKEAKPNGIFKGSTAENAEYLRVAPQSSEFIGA

As for `C=CC[C@]1(C(=O)N(C)C)N=C(c2ccc(OCCCO)cc2)O[C@H]1c1ccccc1CN=[N+]=[N-]`, the composite z-score in assay [1] stood at 1.27; in assay [2] it was 1.68; in assay [3], 1.09; in assay [5] it was 0.698; in [6] it was 1.32; in [7] it was 0.0528. The composite z-score in assay [8] turned out to be 0.513; in assay [9], 0.328; in assay [10], 1.43; in assay [11] it was 0.923; in assay [13], 0.447; in assay [14] it was 2.17. In addition, the composite z-score was 1.17 in [15]; 0.0324 in assay [16]; -0.174 in assay [17]; 1.24 in [18]; 1.92 in assay [19]; 1.58 in assay [20]. Further, the figures for the z-score in assay [4] and in assay [12] were -0.0363 (inactive) and -2.44, respectively.
In the case of `CC(C)C[C@@H]1NC(=O)[C@@H]2C[C@H](C(=O)NCCCCCNC(=O)CS)[C@H](c3cccc(OCCO)c3)N2C1=O`, the composite z-score in assay [1] is 1.68; in [2], 0.588; in [3], 0.619; in assay [5], 0.654; in assay [6], 1.32; in [7], 0.717. In addition, the composite z-score was found to be 0.921 in assay [8]; 0.741 in [9]; 0.947 in assay [10]; 0.64 in assay [11]; 0.581 in assay [13]; 0.942 in assay [14]. Moreover, the composite z-score is 0.0355 in assay [15]; -0.0236 in assay [16]; 0.242 in assay [17]; 0.418 in assay [18]; 1.25 in assay [19]; 2.72 in assay [20]. For the same molecule, the values for the z-score in assay [4] and in assay [12] were -1.15 (inactive) and 0.568, respectively.
Regarding `NCCCCCCNC(=O)[C@@H]1C[C@@H]2C(=O)N[C@@H](Cc3ccccc3)C(=O)N2[C@@H]1c1ccc(O)cc1`, the composite z-score turned out to be 0.791 in [1]; 0.678 in assay [2]; 0.709 in assay [3]; 0.25 in assay [5]; 0.717 in assay [6]; 0.0626 in assay [7]. In addition, the composite z-score in [8] is 0.367; in assay [9], 0.627; in [10], 1.15; in assay [11], 1.12; in assay [13], 0.093; in [14], 2. Further, the composite z-score in assay [15] was 1.32; in [16] it was -0.11; in [17], 0.318; in assay [18], 0.075; in assay [19], 0.526; in assay [20] it was 1.3. Further, the z-score is -0.573 (inactive) in assay [4] and 0.355 in assay [12].
As to `COCCOC(=O)N1C(=O)[C@@]2(c3cc(C#CCNC(N)=O)ccc31)[C@H](C(=O)NC[C@H](O)c1ccccc1)[C@H]1C(=O)O[C@H](c3ccccc3)[C@H](c3ccccc3)N1[C@@H]2c1ccc(O)cc1`, the composite z-score in assay [1] was 1.54; in assay [2], 0.347; in assay [3], 0.925; in [5], 0.477; in [6], 0.0604; in [7] it was -0.0057. The composite z-score was 0.683 in assay [8]; -0.347 in [9]; 0.7 in [10]; 0.515 in assay [11]; 0.0741 in assay [13]; 1.01 in assay [14]. Further, the composite z-score was 0.571 in assay [15]; -0.0203 in assay [16]; -0.152 in [17]; -0.122 in [18]; 0.138 in assay [19]; 1.04 in assay [20]. The z-score in [4] is 0.012 (inactive); in [12] it was -0.249.
Take `COc1ccc(C(=O)Nc2cccc(CN3C(=O)[C@@]4(O[C@@H](CCO)[C@H]([Si](C)(C)c5ccc(OC)cc5)[C@H]4C)c4ccccc43)c2)cc1`: the composite z-score was 0.775 in assay [1]; 0.481 in assay [2]; 0.666 in assay [3]; 0.0414 in assay [5]; 0.2 in assay [6]; -0.121 in assay [7]. Moreover, the composite z-score is 0.131 in assay [8]; 0.19 in assay [9]; 1.49 in assay [10]; 0.721 in [11]; -0.0057 in [13]; 1.08 in [14]. Also, the composite z-score was 1.03 in assay [15]; -0.0721 in assay [16]; -0.0146 in assay [17]; 0.0043 in assay [18]; 0.0777 in assay [19]; 0.689 in [20]. In addition, the figures for the z-score in [4] and in [12] were 1.92 (inactive) and -5.15, respectively.
